From PubChem BioAssay (EPA / NIEHS)
“And” between values parts separate entries of the source, which are not always exact repeats. Equal entries are not always repeated. Results filed as inconclusive are left out. Some compounds were tested as several samples or in several runs, with calls that do not always agree. The source made the active and inactive calls. Rule for the calls: active = hit-call score of the fitted dose curve at least 0.9, where 1 is the maximum; inconclusive = response in the unintended direction; inactive = score below 0.9.

Assays:
[1] = biological target: Cellular tumor antigen p53 (Homo sapiens) (UniProt P04637); test: TOX21_p53_BLA_p2_ratio: Tox21 HCT-116 p53 Agonism Beta-lactamase Assay, Ratio, Phase 2 (AID 2283592)
How it was run: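 Cleaved-to-uncleaved substrate ratio (460 vs 530 nm) measured in HCT116 cells with an inducible beta-lactamase reporter linked to p53 activity. Compounds incubated 16 h at 37C before 2 h room-temperature CCF4-AM loading.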

[2] = TOX21_p53_BLA_p3_viability: Viability Assessment in the Tox21 HCT-116 p53 Agonism Beta-lactamase Assay, Phase 3 (AID 2283593);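 note: cells exposed to compound for 16 h before reading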
How it was run: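 HCT116 cells, 4000/well, dosed 5 h after plating by pin transfer (217-fold dilution from DMSO stock) and incubated 16 h at 37C, 5% CO2. Viability read as ATP luminescence with CellTiter-Glo after 30 min at room temperature.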

[3] = biological target: Cellular tumor antigen p53 (Homo sapiens) (UniProt P04637); test: TOX21_p53_BLA_p3_ratio: Tox21 HCT-116 p53 Agonism Beta-lactamase Assay, Ratio, Phase 3 (AID 2283596)
How it was run: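 Cells were seeded at 4000/well, rested 5 h at 37C, then dosed with DMSO compound solutions (217-fold dilution) for 16 h. CCF4-AM substrate was loaded for 2 h at room temperature, and the 460/530 nm emission ratio was fitted for gain of signal versus DMSO.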

[4] = TOX21_p53_BLA_p4_viability: Viability Assessment in the Tox21 HCT-116 p53 Agonism Beta-lactamase Assay, Phase 4 (AID 2283597);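 note: hits lower the luminescence signal meaning cytotoxicity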
How it was run: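 Viability is taken as cellular ATP: after 16 h compound exposure of HCT116 cells and a 2 h room-temperature CCF4-AM substrate step, CellTiter-Glo reagent is added and luminescence is measured 30 min later.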

[5] = biological target: Cellular tumor antigen p53 (Homo sapiens) (UniProt P04637); test: TOX21_p53_BLA_p5_ratio: Tox21 HCT-116 p53 Agonism Beta-lactamase Assay, Ratio, Phase 5 (AID 2283599)
How it was run: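 HCT-116 p53-bla cells (4000/well) plated 5 h, dosed with compound (217-fold DMSO dilution) for 16 h at 37 C; CCF4-AM substrate 2 h at room temperature. Activity is the 460/530 nm emission ratio (405 nm excitation), fitted in gain-of-signal direction versus DMSO.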

[6] = TOX21_p53_BLA_p5_viability: Viability Assessment in the Tox21 HCT-116 p53 Agonism Beta-lactamase Assay, Phase 5 (AID 2283600)
How it was run: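 Viability is taken from cellular ATP content, measured by luciferase luminescence in the same wells after the beta-lactamase ratio read. Cells are seeded at 4000 per well and exposed to DMSO-dissolved compounds, diluted 217-fold, for 16 h.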

[7] = biological target: Cellular tumor antigen p53 (Homo sapiens) (UniProt P04637); test: TOX21_p53_BLA_p4_ratio: Tox21 HCT-116 p53 Agonism Beta-lactamase Assay, Ratio, Phase 4 (AID 2283601)
How it was run: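 HCT-116 p53 beta-lactamase reporter cells (4000/well) preincubated 5 h, then compound (217-fold dilution of DMSO stock) for 16 h at 37C. CCF4-AM substrate added 2 h at room temperature; 460/530 nm emission ratio fitted upward versus DMSO.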

[8] = ACEA_ER_AUC_viability: ACEA Biosciences xCELLigence Real-Time Cell Analysis on Estrogen Receptor Agonism for Viability (AID 2283782);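 note: hit means loss of impedance signal meaning reduced cell growth or viability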
How it was run: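 Read-out: real-time electrical impedance (RT-CES) area under curve, loss of signal taken as reduced viability, normalized to DMSO baseline. T-47D cells, charcoal-stripped serum medium, compounds up to 100 uM final, continuous exposure, 80 h.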

Measured: AC50

Chain of Cellular tumor antigen p53 (Homo sapiens) (P04637 whole entry, looked up): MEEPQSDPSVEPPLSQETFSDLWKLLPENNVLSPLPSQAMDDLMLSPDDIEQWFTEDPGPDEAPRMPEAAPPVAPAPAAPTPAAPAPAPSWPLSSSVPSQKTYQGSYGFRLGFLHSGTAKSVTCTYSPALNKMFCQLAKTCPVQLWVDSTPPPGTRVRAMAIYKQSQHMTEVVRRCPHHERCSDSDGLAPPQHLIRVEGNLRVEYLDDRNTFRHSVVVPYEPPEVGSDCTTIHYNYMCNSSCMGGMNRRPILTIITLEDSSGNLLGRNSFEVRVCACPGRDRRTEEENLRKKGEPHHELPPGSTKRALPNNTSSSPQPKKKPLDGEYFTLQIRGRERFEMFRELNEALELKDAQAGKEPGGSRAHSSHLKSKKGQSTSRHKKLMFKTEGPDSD

CCOC(=O)COc1ccc(C)cc1
inactive: all assays above

CC(C)COC(=O)c1ccc(O)cc1
not listed: [8]
inactive: all other assays above

COc1ccc(C(=O)c2ccc(C)cc2)c(O)c1
not listed: [8]
inactive: all other assays above

CO[C@@H]1[C@@H](OC)[C@H](C)[C@@](O)(CC(=O)O)O[C@H]1[C@H](C)[C@H]1O[C@@]2(CC[C@@](C)([C@H]3CC[C@@](C)([C@@H]4O[C@@H]([C@H]5O[C@](C)(O)[C@H](C)C[C@@H]5C)C[C@@H]4OC4C[C@H](OC)[C@@H](OC)[C@H](C)O4)O3)O2)C[C@H](O)[C@H]1C (some centres not stated)
active: [1] 8.98 µM | [5] 16.7 µM
inactive: [2] | [3] | [4] | [7]

COc1ncnc(NS(=O)(=O)c2ccc(N)cc2)c1OC
not listed: [8]
inactive: all other assays above

CC(=O)[C@]1(O)Cc2c(O)c3c(c(O)c2[C@@H](O[C@H]2C[C@H](N)[C@H](O)[C@H](C)O2)C1)C(=O)c1c(O)cccc1C3=O
inactive: [2] | [4] | [5] | [6] | [7]
active: [1] 346 nM and 263 nM | [3] 222 nM and 212 nM | [7] 571 nM

NCCCNCCSP(=O)(O)O
not listed: [8]
inactive: all other assays above

CCCc1c2oc(C(=O)O)cc(=O)c2cc2c(=O)cc(C(=O)O)n(CC)c12
not listed: [6] | [8]
inactive: all other assays above

CC(=O)NC(Cc1ccccc1)C(=O)O (configuration not stated)
not listed: [5] | [8]
inactive: all other assays above

O=NN(CCCl)C(=O)NC1CCCCC1
inactive: [1] | [2] | [3] | [4] | [6]

O=S(O)CO
not listed: [6] | [8]
inactive: all other assays above

CCO[Si](CC(C)C)(OCC)OCC
not listed: [6] | [8]
inactive: all other assays above

CC(C)NCC(O)c1ccc2ccccc2c1 (configuration not stated)
not listed: [6] | [8]
inactive: all other assays above

CO[Si](CCCNCCC[Si](OC)(OC)OC)(OC)OC
not listed: [5] | [8]
inactive: all other assays above

O=C(O)Cc1ccc(Cl)cc1Cl
inactive: [1] | [2] | [3] | [4] | [6]

COc1ccc(C=CC(=O)OCCC(C)C)cc1
inactive: [1] | [2] | [3] | [4] | [6]

O=C(O)Cc1ccc(CCNS(=O)(=O)c2ccc(Cl)cc2)cc1
not listed: [5] | [8]
inactive: all other assays above

O=S(O)(O)=S
not listed: [5] | [8]
inactive: all other assays above

CCCCCCCCCCC[C@@H](C[C@@H]1OC(=O)[C@H]1CCCCCC)OC(=O)[C@H](CC(C)C)NC=O
not listed: [6] | [8]
inactive: all other assays above

CCCC(CC)CCCCCCCN (configuration not stated)
active: [2] 81 µM | [3] 79.2 µM
inactive: [1] | [4] | [6] | [7]

Nc1ccccc1O
active: [1] 41 µM | [3] 39.2 µM | [4] 75.4 µM | [5] 32.1 µM | [7] 35200 nM
inactive: [2]

CC(CO)Oc1ccccc1 (configuration not stated)
not listed: [6] | [8]
inactive: all other assays above

C[C@@H]1C[C@H]2[C@@H]3C[C@H](F)C4=CC(=O)C=C[C@]4(C)[C@@]3(Cl)[C@@H](O)C[C@]2(C)[C@H]1C(=O)COC(=O)C(C)(C)C
not listed: [6] | [8]
inactive: all other assays above

O=C(NCCO[N+](=O)[O-])c1cccnc1
not listed: [5] | [8]
inactive: all other assays above

COC(=O)CCc1ccc(OCC(O)CNC(C)C)cc1 (configuration not stated)
inactive: [1] | [2] | [3] | [4] | [6]

O=C(O)CCCc1ccccc1
active: [2] 36.2 µM
not listed: [6] | [8]
inactive: all other assays above

CC(C)=C1CC[C@@H](C)CC1=O
not listed: [6] | [8]
inactive: all other assays above

Nc1ccn(C2CO[C@H](CO)O2)c(=O)n1 (some centres not stated)
inactive: [2] | [4]
active: [1] 5.86e-05 µM | [3] 5.96e-05 µM | [5] 0.000329 µM | [7] 0.0816 nM
